# Source: PubChem BioAssay AID504706 (National Center for Advancing Translational Sciences (NCATS), 2011)
# About 200 (0.062%) of roughly 320,000 compounds were called active. A call without a number means that no potency is given here. Another 6% or so got no clear call; they are omitted. The call rests on the fitted dose curve; in most records, active means well fitted activation curve with a large enough effect; inconclusive means small, poorly fitted or top-dose-only effect; inactive means no such curve, though single readings can be large or run the other way. For the sample, actives were picked, then their nearest neighbours and some compounds at random.
# Test: qHTS assay for re-activators of p53 using a Luc reporter; further: nearly all actives have a fitted effect of over 45% in size
# Details: H1299 p53-A138V BP100-luciferase reporter, luminescence, 24 h; series mostly up to 92.2 µM
# Text: The p53 tumor suppressor plays a key role in suppression of tumorigenesis and in human carcinogenesis. It is frequently found inactivated in human cancers, mainly by point mutation. These point mutations are found in a wide variety of human cancers and a majority of them affect the DNA binding domain of the protein. The point mutations either alter native p53 conformation or abolish DNA contact. Additionally, cancer cells with p53 mutations are more resistant to chemo-radiation therapies. In order to find activators to reactivate this important protein, a cell-based screen for p53-dependent luciferase-reporter expression was developed. A p53-null H1299 lung cancer cell line was stably co-transfected with a temperature sensitive p53 mutant, p53-A138V, and a p53-responsive BP100-luciferase reporter. This cell model has previously been characterized in a gene chip profiling experiment for p53 activation. By lowering the culture temperature from 37 deg C (mutant p53 conformation) to 32 deg C (w.t. p53 conformation), a 30-60 fold increase in activation of luciferase activity is observed. At assay temperate, 37 deg C, basal reporter expression is very low and after the addition of detection reagent, a luminescent read-out is carried out. NIH Chemical Genomics Center [NCGC] NIH Molecular Libraries Probe Production Centers Network [MLPCN] MLPCN Grant: DA031088-01A1 Assay Provider (PI): Yi Sung, University of Michigan at Ann Arbor
# 5ul of 1000 cells per well are dispensed in all wells except column 4, into white solid-bottom TC-treated Kalypsys plates. The cells are kept in Opti-MEM and supplemented with 10% FBS and dispensed using a Multidrop (Thermo). Then using the Kalypsys pin-tool, 23nl of compounds are pinned. The compounds are starting concentration at 10mM, with 1:5 dilution, 4 points, and the control compound nocodazole is pinned in column 1 at 25mM, 1:3 dilution, in duplicate, 25mM nocodazole is pinned in column 2. Please note, all concentrations are working concentrations. 5ul of 1pM purified luciferase enzyme is dispensed using the Kalypsys dispenser in column 4. Plates are incubated for 24 hrs at 37 deg C, 5% CO2, and 95% humidity. Then 4ul of the detection reagent Amplite (ABD Bioquest) is added using the Kalypsys dispenser. Plates are incubated for 10 min at ambient room temperature and are then read on the ViewLux (Perkin Elmer) using a clear filter for a luminescent read-out.
# Potency means the concentration at half of the fitted maximal effect.
row,SMILES,Potency
1,COc1ccc(-c2noc(CCC(=O)N3CCN(c4cccc(C)c4)CC3)n2)cc1,inactive
2,Cc1ccc(C(=O)COC(=O)c2cccc(N3C(=O)c4c(C)nc5ccccc5c4C3=O)c2)cc1C,35.5 µM (active)
3,Cc1c(Cl)cnc(NC(=O)COC(=O)C2CCCC2)c1Cl,inactive
4,CC[C@]12c3[nH]c4ccc(Cl)cc4c3CCN1C(=O)[C@@H](CC(=O)NCCCOC)C[C@@H]2C(=O)N1CCN(C(=O)C2CC2)CC1,inactive
5,COc1cc(/C=C/C(=O)Nc2ccc(OC)c(S(=O)(=O)N3CCOCC3)c2)ccc1OCC#N,inactive
6,Cc1ccc(NC(=O)C2CCC(C(C)(C)C)CC2)cc1S(=O)(=O)N1CCOCC1 (stereo not given),inactive
7,O=C1OC[C@@H]2CCCN2C(=O)[C@H](CC(=O)N(CCO)Cc2ccccc2)C/C=C\CC[C@@H]1Cc1ccc(F)cc1,inactive
8,CC1O[C@@H](OC2C(O)C(C)O[C@H](OC(=O)[C@]34CCC(C)(C)C[C@H]3C3=CCC5[C@@]6(C)CC(O)C(O[C@@H]7OC(CO)C(O)[C@@H](O)[C@@H]7O)[C@@](C)(C(=O)O)C6CC[C@@]5(C)[C@]3(CO)CC4)C2O[C@H]2OC(C)[C@@H](O[C@@H]3OCC(O[C@@H]4OC(CO)C(O)[C@H](O)C4O)[C@@H](O)[C@@H]3O)[C@H](O)C2O)C(O)C(O)C1O (stereo not given in full),inactive
9,O=C(Nc1cccnc1Cl)c1cc(-c2ccccc2O)on1,inactive
10,Cc1noc(C)c1NC(=O)Nc1ccc2c(c1)C(=O)N([C@H](C)CO)C[C@H](C)[C@@H](CN(C)C(=O)Nc1ccc(C(F)(F)F)cc1)O2,inactive
11,O=C(CCc1ccc(S(=O)(=O)N2CCOCC2)cc1)OCC(=O)c1ccc(Br)cc1,inactive
12,CSc1ccc(/C=N/NC(=O)c2cccc(Cl)c2)cc1,10 µM (active)
13,COC(=O)[C@]1(C)N[C@H](CN(C)C(=O)c2ccc(C(C)(C)C)cc2)[C@@H]2C(=O)N(C)C(=O)[C@@H]21,inactive
14,Cc1onc(-c2ccccc2)c1C(=O)N1CCN(S(=O)(=O)c2ccccc2C(F)(F)F)CC1,inactive
15,CCCCNc1c(-c2ccc(OC)c(Sc3ccc(OC)cc3)c2)nc2ccc(Cl)cn12,inactive
16,COc1cc(C2CC(=O)Oc3cc(OC)c(OC)c(OC)c32)cc(OC)c1OC (stereo not given),inactive
17,Cc1noc(C)c1S(=O)(=O)N(C)C[C@H]1Oc2c(NC(=O)Nc3ccc4c(c3)OCO4)cccc2C(=O)N([C@H](C)CO)C[C@@H]1C,inactive
18,Nc1ncnc2c1ncn2[C@@H]1O[C@H](CNCc2cccn2-c2nccs2)[C@@H](O)[C@H]1O,inactive
19,O=C(C[C@H]1C[C@H](C(=O)N2CCOCC2)[C@@]2(CCC3CCCC3)c3[nH]c4ccc(Cl)cc4c3CCN2C1=O)NCc1ccco1,inactive
20,C=CCC[C@H](Cc1ccc(F)cc1)C(=O)OC[C@@H](Cc1c[nH]c2ccccc12)NC(=O)[C@H](CC=C)CC(=O)N[C@H](CO)Cc1ccccc1,inactive
21,CCN(CC(=O)NCc1ccc(F)cc1)S(=O)(=O)c1ccc(Cl)s1,inactive
22,CC[C@]1(C(=O)OC)[C@H]2C(=O)N(Cc3ccccc3)C(=O)[C@H]2[C@H]2CN=C(SCc3ccccc3)N21,inactive
23,O=C(CSc1nc(-c2ccccc2)cs1)Nc1cccc([N+](=O)[O-])c1,35.5 µM (active)
24,CSc1ccc(/C=N\NC(=O)CC(=O)NC(C)C)cc1,inactive
25,O=C(COc1ccc(F)cc1Br)NCC1COc2ccccc2O1 (stereo not given),inactive
26,COc1ccc(CCOC2OC(CO)C(OC(=O)/C=C/c3ccc(O)c(OC)c3)C(O[C@H]3O[C@@H](C)[C@H](O)[C@@H](O)[C@H]3O)C2O)cc1O (stereo not given in full),inactive
27,CC(C)(C)OC(=O)C1=C(CO)CS[C@@H]2[C@H](NC(=O)Cc3ccccc3)C(=O)N12,inactive

row,SMILES,Potency
1,CC[C@]12c3[nH]c4cc(CCC(=O)N(C)C)ccc4c3CCN1C(=O)[C@@H](CC(=O)NCc1ccco1)C[C@@H]2C(=O)N1CCN(C(=O)c2ccco2)CC1,inactive
2,CCOC(=O)[C@H]1[C@H]2COc3ccccc3[C@@H]2N2C(=O)CN(Cc3ccccc3)C(=O)[C@@]12C,inactive
3,C=CC[C@@H](CC(=O)N[C@H](CO)Cc1ccccc1)C(=O)N[C@H](C)COC(=O)[C@@H](CC=C)Cc1ccc(F)cc1,inactive
4,O=C(Nc1ccc(N2CCOCC2)cc1)c1cccc(S(=O)(=O)N2CCOCC2)c1,inactive
5,O=C(CSc1ncn[nH]1)Nc1nc(-c2cccc([N+](=O)[O-])c2)cs1,inactive
6,CC(C)c1cc(C(=O)N/N=C/C(Br)=C/c2ccccc2)n[nH]1,inactive
7,Oc1ccccc1-c1cc(-c2ccc(Cl)cc2)n[nH]1,2.82 µM (active)
8,CCOC(=O)C1=C(C)N(C[C@@H]2CC[C@@H](Cc3ccc(-c4ccccc4)cc3)O2)C(=O)NC1c1ccc([N+](=O)[O-])cc1 (stereo not given in full),inactive
9,COc1ccc2[nH]c3c(c2c1)CCN1C(=O)C(CC(=O)NCCCN(C)C)C[C@H](C(=O)N2CCOCC2)[C@@]31CCC1CCCC1 (stereo not given in full),inactive
10,Cc1ccc(S(=O)(=O)N2CCN(C(=O)CN3C(=O)NC(C)(c4ccc(Cl)cc4)C3=O)CC2)c(C)c1 (stereo not given),inactive
11,C=CCC[C@H](Cc1ccc(F)cc1)C(=O)OC[C@@H](NC(=O)[C@@H](CC=C)CC(=O)N[C@H](CO)Cc1ccccc1)C(C)(C)C,inactive
12,O=C(CCc1nc2ccccc2c(=O)[nH]1)OCC(=O)c1cccc(Cl)c1,inactive
13,O=C(NOCc1ccccc1)c1cccc([N+](=O)[O-])c1,inactive
14,Cc1cccc(C)c1Nc1nnc(SCC(=O)NCCCN2CCCC2=O)s1,inactive
15,O=C1[C@@H](c2ccccc2)[C@@H](c2ccccc2)N1c1cccnc1,inactive
16,CC1CCN(C(=O)CCNC(=O)c2ccccc2)CC1,inactive
17,COc1ccccc1N(CCOc1ccccc1)S(=O)(=O)c1ccccc1,inactive
18,CNC[C@@H]1Oc2c(NS(C)(=O)=O)cccc2C(=O)N([C@@H](C)CO)C[C@H]1C,inactive
19,CC[C@]1(C(=O)OC)[C@H]2C(=O)N(C)C(=O)[C@H]2[C@H]2CN(C)C(=NCc3ccccc3)N21,inactive
20,CN(C(=O)CSc1cccc[n+]1[O-])C1CCCCC1,inactive
21,CCCCNS(=O)(=O)CCNCc1ccccc1OC,inactive
22,CCCN=C1N(C)C[C@@H]2[C@@H]3C(=O)N(Cc4ccccc4)C(=O)[C@@H]3[C@](C)(C(=O)OC)N12,inactive
23,COc1ccccc1-c1nnc2n1N=C(c1ccc(OC(F)F)c(OCC3CC3)c1)CS2,inactive
24,CCOC(=O)C1=CN(Cc2ccc(Br)cc2)S(=O)(=O)NC1C (stereo not given),inactive
25,COc1ccc(OC)c(NC(=O)COC(=O)Cc2ccsc2)c1,inactive
26,CC[C@]12c3[nH]c4cc(CCC(=O)N(C)C)ccc4c3CCN1C(=O)[C@@H](CC(=O)NCCCN(C)C)C[C@@H]2C(=O)N1CCN(C(=O)c2ccco2)CC1,inactive
27,O=C(NCCC(=O)N1O[C@@H]2C=C[C@H]1C2)OCC1c2ccccc2-c2ccccc21,inactive

row,SMILES,Potency
1,CCCc1cc(=O)[nH]c(SCC(=O)Nc2ccc(C(=O)Nc3ccccc3OC)cc2)n1,inactive
2,CC[C@@H]1CCCCc2ccccc2[C@@H](C(=O)C[C@H](O)CC(C)=O)OC1=O,inactive
3,CN(C(=O)c1cccc(NC(=O)Cc2cccc([N+](=O)[O-])c2)c1)C1CCCCC1,inactive
4,CC(C)NC(=O)Nc1cccc2c1O[C@@H](CN(C)S(=O)(=O)c1ccc(F)cc1)[C@@H](C)CN([C@H](C)CO)C2=O,inactive
5,CC(C)n1cnc2c(NCc3ccccc3)cc(OCC3CCN(C)CC3)cc21,inactive
6,CC(C)N(C(=O)[C@H]1C[C@H](CC(=O)NCCC2=CCCCC2)C(=O)N2CCc3c([nH]c4cc(CCC(=O)N(C)C)ccc34)[C@]12C)C(C)C,inactive
7,COC(=O)[C@]1(Cc2ccccc2)N[C@H](CN(C)S(=O)(=O)c2ccc(OC(F)(F)F)cc2)[C@@H]2C(=O)N(C)C(=O)[C@@H]21,inactive
8,CC[C@]1(C(=O)OC)[C@H]2C(=O)N(Cc3ccccc3)C(=O)[C@H]2[C@H]2CN=C(SCc3ccc(Cl)cc3)N21,inactive
9,O=C(CSc1ncn[nH]1)Nc1ccc(Br)cc1Br,inactive
10,CC(C)(C)OC(=O)C[C@@H]1C/C=C\C[C@@H](CC(=O)N[C@@H](CO)Cc2ccccc2)C(=O)N2CCC[C@H]2COC1=O,inactive
11,CCCc1nc2ccccc2c(C(=O)OCC(=O)c2ccc3c(c2)NC(=O)CO3)c1CC,inactive
12,CC[C@@]1(C(=O)OC)N[C@H](CN(C)C(C)=O)[C@@H]2C(=O)N(C)C(=O)[C@@H]21,inactive
13,Oc1ccc(/C=N/Nc2ccc(C(F)(F)F)cn2)cc1O,inactive
14,C[C@H](CO)N1C[C@H](C)[C@H](CN(C)C(=O)Nc2ccc(C(F)(F)F)cc2)Oc2c(NC(=O)c3ccncc3)cccc2C1=O,inactive
15,CN(c1ccccc1)S(=O)(=O)c1cc(C(=O)N2CCN(c3ncccn3)CC2)ccc1Cl,inactive
16,Cc1cc(C(=O)N/N=C/c2ccc(N3CCOCC3)cc2)c(C)o1,inactive
17,Cn1c(-c2ccc(C(F)(F)F)cc2)cc2onc(-c3ccccc3)c2c1=O,22.4 µM (active)
18,O=C(Cn1cc(C(F)(F)F)ccc1=O)Nc1ccc2c(c1)OCCO2,inactive
19,O=c1c2ccccc2c(-c2ccc(F)cc2)nn1-c1ccc(C(F)(F)F)cc1,inactive
20,CCNC(=O)CSc1nc(-c2ccccc2)cs1,inactive
21,CC[C@]1(C(=O)OC)[C@H]2C(=O)N(Cc3ccccc3)C(=O)[C@H]2[C@H]2CN=C(SCc3ccc(C#N)cc3)N21,inactive
22,Cc1ccsc1C(=O)NNC(=O)COc1ccc(Br)cc1,inactive
23,CN(Cc1ccc(CNC[C@H]2O[C@@H](n3cnc4c(N)ncnc43)[C@H](O)[C@@H]2O)o1)S(C)(=O)=O,inactive
24,COc1ccccc1N(CC(=O)Nc1ccc(C)cc1Cl)S(=O)(=O)c1cccs1,inactive
25,CC[C@]12c3[nH]c4cc(CCC(=O)N(C)C)ccc4c3CCN1C(=O)[C@@H](CC(=O)NCC13CC4CC(CC(C4)C1)C3)C[C@@H]2C(=O)N1CCN(C(=O)C2CC2)CC1,inactive
26,CCOC(=O)C1CCN(C(=O)CN2C(=O)NC(C)(c3ccc4cc(OC)ccc4c3)C2=O)CC1 (stereo not given),inactive
